HPGD block – HPGD (human) dehydrogenase inhibition. purified HPGD, NADH fluorescence kinetic, PGE2 substrate. Potency, µM, for inactives: top-dose activity change, negative = inhibition, actives largely listed as inhibitors. AID 894. 150,000 compounds, 4.3% hits; note: potency is the fitted concentration of half-maximal effect
Target sequence (P15428 whole entry, looked up): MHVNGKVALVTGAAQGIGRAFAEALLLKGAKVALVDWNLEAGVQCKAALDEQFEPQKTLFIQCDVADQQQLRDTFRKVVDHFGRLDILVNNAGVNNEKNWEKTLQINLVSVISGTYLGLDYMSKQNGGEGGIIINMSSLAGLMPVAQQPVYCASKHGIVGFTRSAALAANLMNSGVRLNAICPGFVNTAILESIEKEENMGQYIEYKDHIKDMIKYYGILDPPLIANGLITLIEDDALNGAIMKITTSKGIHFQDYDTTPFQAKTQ
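NADH formation kinetics: reaction with 30 uM PGE2 and 1 mM NAD+ (final), 20 nM enzyme, Tris-HCl pH 8 with Tween 20, after 15 min compound preincubation at room temperature. Fluorescence change, last versus first of five reads.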
LMNA splice mod – modulators of lamin A splicing; HeLa LMNA splicing GFP/RFP minigene ratio, 48 h; Potency, µM (highest dose often 46.1 µM), inactives show top-dose ratio change, negative = inhibition, hits mostly inhibitors; 200,000 compounds, 0.01% hits; AID 1487; active = well fitted inhibition curve with a large enough effect in the signal ratio, with a control signal flat, not every such curve was filed as active; inconclusive = small, poorly fitted or top-dose-only effect, or effect the other way, or a change in a side signal; the % refers to the signal ratio; note: potency is the fitted concentration of half-maximal effect
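S3 HeLa cells stably expressing lamin A-EGFP splicing minigene plus DsRed2, 600 cells/well, 48 h compound exposure at 37C. Laser-scanning cytometry; analysed as GFP (500-530 nm)/RFP (575-640 nm) total intensity ratio; 0.5% DMSO vehicle.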
PNC inhibitor – perinucleolar compartment assembly inhibition; PC3M PTB-GFP, PNC prevalence imaging, 16 h; hits give low values; activity change (PNC), negative = inhibition, % at 10 µM; 140,000 compounds, 3.1% hits;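 active = readout at or below -70, meaning at least 70% loss of cells showing the perinucleolar compartment, a nuclear body marking cancer cells; inconclusive = readout between -30 and a set limit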;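 note: plate controls were DMSO wells for no effect and camptothecin positive control wells for full effect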
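Compounds are pinned in duplicate onto adhered PC3M cells stably expressing GFP-tagged PTB and incubated 16 h at 37 C. Cells are then fixed, nuclei stained with Hoechst, and PNC-positive cells counted.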
ALDH1A1 block – blocks purified human ALDH1A1 activity. P00352. Purified ALDH1A1, NADH fluorescence, propionaldehyde substrate. Potency, µM (highest dose often 75.3 µM), for the others: top-dose activity, negative = inhibition, most hits filed as inhibitors. 220,000 compounds, 7.3% hits;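 note: potency is the fitted concentration of half-maximal effect; plate controls were no enzyme wells and a reference inhibitor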
Target sequence (P00352 whole entry, looked up): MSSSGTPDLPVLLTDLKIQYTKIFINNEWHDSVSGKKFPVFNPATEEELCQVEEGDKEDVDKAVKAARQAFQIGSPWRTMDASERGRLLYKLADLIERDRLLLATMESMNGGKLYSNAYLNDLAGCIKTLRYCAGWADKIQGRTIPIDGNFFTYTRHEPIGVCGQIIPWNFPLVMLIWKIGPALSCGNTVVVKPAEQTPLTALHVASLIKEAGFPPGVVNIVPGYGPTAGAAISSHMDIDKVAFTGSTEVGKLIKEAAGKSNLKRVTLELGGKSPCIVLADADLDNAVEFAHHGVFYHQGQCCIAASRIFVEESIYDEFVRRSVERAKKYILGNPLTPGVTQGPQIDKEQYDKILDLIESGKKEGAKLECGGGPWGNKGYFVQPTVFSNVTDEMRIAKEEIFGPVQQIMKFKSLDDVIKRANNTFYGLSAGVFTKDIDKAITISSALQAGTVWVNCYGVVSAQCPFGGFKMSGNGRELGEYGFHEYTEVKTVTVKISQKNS
KinaseGlo FLuc – blocks Kinase-Glo luciferase, a counter-screen artifact. Q27757. Kinase-Glo luciferase, ATP luminescence, 8 min. Potency, µM (doses to about 38.3 µM), without a hit: top-dose activity change, negative = inhibition, usual class: inhibitors. 200,000 compounds, 0.28% hits. AID 1379; active = well fitted inhibition curve with a large enough effect; inconclusive = small, poorly fitted or top-dose-only effect; note: potency is the fitted concentration of half-maximal effect; nearly all actives have a fitted effect of over 60% in size
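Substrate mix (final 50 mM imidazole pH 7.2, 50 mM KCl, 7 mM MgCl2, 10 uM ATP, 0.01% Tween 20, 0.05% BSA) plus pin-tool compound, then Kinase-Glo detection mix; 8 min ambient, luminescence read.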
Starred values were filed as active, the others as inactive; ? = inconclusive; / = not tested or not shown; [ ] = dose if it differs, or a comment. Compounds with a hit are over-represented: about 10% of the library has one in this group of screens. Unless noted, calls come from the whole dose curve; as a rule, active = well fitted inhibition curve with a large enough effect (not every such curve was filed as active); inconclusive = small, poorly fitted or top-dose-only effect, or another doubt; inactive = no such curve, though single readings can be large or run the other way. Unless noted, % is set by controls: 0 for no effect and ±100 for the full control effect.

SMILES | HPGD block | LMNA splice mod | PNC inhibitor | ALDH1A1 block | KinaseGlo FLuc
COc1ccc(-c2[nH]ncc2-c2csc(C)n2)c(O)c1 | -13% | -11% | -91* | 9% | -1%
CCCOc1ccc(N2C(=O)CC(N3CCN(c4ccccc4F)CC3)C2=O)cc1 (stereo not given) | -5% | 2% | 21 | ? | 1%
O=C(CSc1ccccc1F)NC(=O)NCc1ccco1 | / | ? | / | -3% | -2%
Cc1ccc(CSc2nc3ccccc3c(=O)[nH]2)cc1 | / | / | / | -1% | -1%
COC(=O)c1ccc(NC(=O)c2nn(C)c3c2CS(=O)(=O)c2ccccc2-3)cc1 | / | -27%[46 µM] | / | / | /
Cc1nc2ccc(C(=O)c3ccccc3)cc2[nH]1 | 18µM* | -3% | 3 | ? | -6%
Cc1ccccc1N1CCN(C(=S)c2ccc([N+](=O)[O-])cc2)CC1 | ? | ? | ? | ? | 1%
COC(=O)[C@@]1(Cc2ccc(OC)cc2)[C@@H]2C(=CC(=O)[C@H]2CC(=O)C(=O)N2CCCC2)CN1C(=O)c1ccccc1 | -7% | 5% | 73 | -1% | -6%
O=C(OCc1cc2ccccc2[nH]c1=O)c1ccncc1 | -13% | -9% | -100* | 3% | -2%
COCC(=O)N1CCCC(CNS(=O)(=O)c2ccc(OC)cc2)C1 (stereo not given) | / | -1%[46 µM] | / | -8% | 3%
Cn1cccc1/C=N/n1c(-c2ccc(C(C)(C)C)cc2)n[nH]c1=S | 11µM* | -5% | 54 | ? | -1%
CCN(CC)CCNC(=O)C(=O)NCC(c1ccc2c(c1)OCO2)N1CCOCC1 (stereo not given) | / | -7%[46 µM] | / | / | /
Cc1ccc(CNC(=O)c2ccc3c(=O)n(CCCN4CCCC4=O)c(=S)[nH]c3c2)cc1 | -26% | 9% | 32 | ? | -1%
COCCn1c(SCc2nc3sc(C(=O)OC)c(C)c3c(=O)[nH]2)nc2ccccc21 | -11% | 17% | -29 | -12% | -1%
COc1cc(OC)cc(C(=O)N2CCC(c3ccncc3)CC2)c1 | / | 6%[46 µM] | / | / | /
CC(Nc1ccccc1)c1cc(Cl)ccc1O (stereo not given) | -27% | -12% | ? | 8% | -2%
Cc1ccc(CN(C(=O)c2csnn2)C(C(=O)NC2CCCC2)c2ccc(C)o2)cc1 (stereo not given) | -17% | -13% | 303 | 14µM* | 0%
CC(=Nc1ccc2c(c1)nc(CO)n2C)C1=C(O)CC(C)(C)CC1=O | 3.5µM* | 1% | 41 | ? | -4%
O=C1CCCC2=C1C1(CCCC1)N=C(Nc1nc3ccccc3s1)N2 | ? | 2% | -117* | ? | 0%
CCOC(=O)c1nnn(CC(=O)Nc2ccccc2OC)c1C(=O)OCC | 7% | -6% | -113* | 12% | -5%
CCN(CC)c1ccc(NC(=O)c2ccccc2F)cc1S(=O)(=O)Nc1ccccc1OC | 14µM* | -10% | -15 | 4.5µM* | -3%
COc1ccc(C(=O)N(c2ccc(OC)cc2)S(=O)(=O)c2cccs2)cc1 | -12% | -8% | 28 | 5µM* | -4%
COC(=O)C1=C(C(C)=O)C(c2ccc(C(=O)OC)cc2)n2nnnc2N1 (stereo not given) | -11% | -11% | ? | -12% | 4%
CCOc1ccc(CNC(=O)C2CCN(S(=O)(=O)c3cn(C)cn3)CC2)cc1OC | / | -6%[46 µM] | / | / | /
Cc1ccccc1C(=O)Nc1nnc(SC(C)C)s1 | / | / | / | 16µM* | -6%
SMILES | HPGD block | LMNA splice mod | PNC inhibitor | ALDH1A1 block | KinaseGlo FLuc
Cc1nc(SC2CC(=O)N(c3ccccc3)C2=O)n[nH]1 (stereo not given) | / | / | / | 0.35µM* | 3%
COc1ccc(C(=O)NCc2nnc(SCC(=O)Nc3cccc(F)c3)o2)cc1 | / | / | / | 9.5µM* | 7%
COc1ccc2oc(=O)c(-c3nc4ccccc4o3)cc2c1 | ? | -20% | -81* | ? | -4%
COc1ccc(-c2cc(-c3ccccc3)c(C#N)c(=S)[nH]2)cc1 | / | / | / | ? | 1%
CCC(=O)NC(=S)Nc1ccc(NC(=O)c2ccc(Br)o2)cc1 | / | -13%[46 µM] | / | -7% | 4%
COc1ccc(CCN(C)CCC(=O)Nc2ccc(C)cc2)cc1OC | -5% | -9% | 1 | -4% | -2%
COc1ccccc1/C=c1\sc2nc(-c3ccccc3OC)nn2c1=O | -8% | 12% | 2 | 6% | -6%
CCc1cccc2c(C(=O)COC(=O)c3ccc([N+](=O)[O-])s3)c[nH]c12 | -12% | -6% | 7 | 13µM* | 1%
O=C(O)c1cccc(C(=O)O)c1S(=O)Cc1ccccc1 (stereo not given) | -1% | / | / | 13%[13.5 µM] | -4%[7.66 µM]
Cc1cc(Br)ccc1NC(=O)c1c(C)oc2ncnc(N3CCCCC3)c12 | / | 11%[46 µM] | / | / | /
Cn1c(-c2ccco2)n[nH]c1=S | / | / | / | 8% | 0%
COc1ccc(OC)c(-n2c(=O)c3ccccc3c3ccccc3c2=O)c1 | -6% | ? | 97 | -8% | 2%
O=c1c(-c2cc(F)cc(F)c2)nc2cncnc2n1-c1ccccc1 | / | 1% | / | 13% | /
CCOC(=O)c1ccc(NC(=O)c2cc3cc(C)ccc3n2C)cc1 | / | 6%[46 µM] | / | / | /
CC#CCN1c2ccccc2[C@]23C[C@@H](C(=O)OC)N(S(=O)(=O)c4cccs4)C2=NC(C(=O)OC)=C(C(=O)OC)[C@H]13 | 1% | -5%[9.22 µM] | / | 4%[13.5 µM] | -2%[7.66 µM]
CN(CC(=O)O)Cc1c(O)c(Cl)cc(Cl)c1Cl | -6% | / | / | 6%[13.5 µM] | 0%[7.66 µM]
COCC(=O)c1[nH]c2ccccc2c1C | -13% | 1% | -13 | 7.9µM* | -1%
CC1(C)CC(=O)C(N=Nc2cc(S(=O)(=O)N3CCOCC3)ccc2Cl)=C(O)C1 | / | / | / | 0.1µM* | /
CC1(C)CC(=O)C(N=Nc2cc(C(F)(F)F)ccc2Cl)=C(O)C1 | / | 1%[46 µM] | / | 1.4µM* | -1%
COc1ccc(NC(=O)CSc2nnc(Cc3cccn3C)n2-c2ccc(F)cc2)cc1 | 2% | -12% | -16 | ? | 7%
CC1CN(CC(O)COC(c2ccccc2)c2ccccc2)CC(C)O1 (stereo not given) | -6% | -5% | ? | 25µM* | 4%
CCCc1cc(=O)[nH]c(SCC(=O)N(C)CC(=O)Nc2ccc(C)cc2)n1 | 1% | 1% | -115* | -5% | -1%
COc1cc(/C=C2/SC(=S)N(c3ccccc3)C2=O)ccc1Oc1nc(N2CCOCC2)nc(N2CCOCC2)n1 | -14% | -9% | ? | 0.4µM* | 0%
Cc1ccc(NC(=O)Cn2c(=O)ccc3cc(S(=O)(=O)N4CCC(C)CC4)ccc32)cc1C | / | -3%[46 µM] | / | / | /
CCN(CC)CCC(C)OC(c1ccccc1)c1ccccc1 (stereo not given) | / | -20%[46 µM] | / | 2% | -1%
COC(=O)[C@@]1(Cc2ccc(F)cc2)[C@H]2c3cc(C(=O)N4CCCC4)n(Cc4ccc(C)o4)c3C[C@H]2CN1C(=O)c1ccccc1 | 22µM* | / | / | -2% | -4%
